Drawing on PubChem BioAssay (NCI), this text covers growth for 13 molecules.

About 83,000 compounds went through this panel and 20% of them were active in at least one assay; those are over-represented in the sample as a whole.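 Compound tested at a single concentration for 48 hours in 96-well plates; a percent growth value below 10 was scored as active.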 Unmarked numbers belong to inactive results. Active and inactive are the calls of the source.

Common to all, as to assay: NCI-60 one-dose screen, 48 h (100 = growth as untreated, 0 = no growth, -100 = all killed)
Common to all, as to details: 10 µM unless noted

The test system of assay [1] is SR leukemia.
Assay [2] relates to RPMI-8226 leukemia.
Assay [3] has as its system OVCAR-8 ovarian.
Assay [4] relates to OVCAR-5 ovarian.
For assay [5], the system named is OVCAR-4 ovarian.
Assay [6] concerns SK-OV-3 ovarian.
The test system of assay [7] is IGROV1 ovarian.
The subject of assay [8] is OVCAR-3 ovarian.
Assay [9] has as its system HS 578T breast.
The test system of assay [10] is NCI/ADR-RES ovarian.

With `COc1ccc(C2=Nc3c/c(=C\c4c(O)[nH]c5ccc(Cl)cc45)ccc3=N2)cc1`, the growth was 2.44% (active) in assay [1]; 22.7% in assay [2]; 51.7% in assay [3]; 82.9% in assay [4]; 64.2% in assay [5]; 64.6% in assay [6]. The growth in assay [7] is 75.3%; in assay [8], 32.7%; in assay [9], 41.8%; in assay [10], 12.7%.

For the molecule `CCOC(=O)c1nc(Nc2ccc(NC(=O)Nc3ccc(F)cc3)cc2)c2ccccc2n1`, the growth is 90.2% in assay [1]; 109% in [2]; 106% in assay [3]; 108% in [4]; 114% in assay [5]; 100% in assay [6]. Besides, the growth in assay [7] was 102%; in assay [8], 102%; in [9] it was 99.9%; in [10] it was 92.7%.

As to `CCNc1nc(-c2ccc(Cl)c(OC)c2)c(-c2ccnc(NCCCNS(=O)(=O)c3ccc(Cl)cc3)n2)s1`, the growth in [1] was 43.4%; in assay [2], 45.9%; in assay [3], 51%; in [4] it was 87.6%; in assay [5], 83%; in assay [6], 42.1%. Besides, the growth is 56.1% in assay [7], 81.2% in assay [8], 64.3% in [9] and 77.6% in assay [10].

Regarding `COc1cc(-c2csc(NC(=O)c3cc(-n4cnc(C)c4)cc(C(F)(F)F)c3)n2)cc(OC)c1OC`, the growth in assay [1] is 34%; in [2], 24.1%; in [3], 40.2%; in assay [4] it was 104%; in [5] it was 70.9%; in [6] it was 114%. Also, the growth is 52% in [7], 65% in [8], 26.7% in [9] and 64.9% in [10].

As to `O=C1/C(=C/c2cccs2)SC(=S)N1CCCN1CCOCC1`, the growth in assay [1] was 92.5%; in assay [2], 97.9%; in assay [3] it was 96%; in assay [4] it was 105%; in assay [5], 89.1%; in [6], 99.4%. Also, the growth in [7] is 97%; in assay [8] it was 113%; in assay [9], 98.7%; in assay [10], 92.7%.

On to `COc1ccc(-c2nc3c(c(-c4ccccc4)nn3-c3ccccc3)c(-c3ccc(N4CCOCC4)cc3)c2C#N)cc1`, for which the growth in assay [1] is 110%; in assay [2], 89.8%; in [3] it was 105%; in assay [4], 102%; in assay [5] it was 106%; in assay [6] it was 119%. Further, the growth was 109% in assay [7], 115% in [8], 106% in [9] and 111% in assay [10].

Take `C/C(=N\NC(=O)c1ccccc1O)c1cccc(/C(C)=N/NC(=O)c2ccccc2O)n1`: the growth was 16.6% in assay [1]; 41.4% in assay [2]; 32.3% in assay [3]; 78.9% in assay [4]; 35.4% in assay [5]; 45.6% in assay [6]. Further, the growth was 61.8% in [7], 9.77% (active) in assay [8], 69.3% in assay [9] and 59.1% in assay [10].

`O=c1oc2ccc([N+](=O)[O-])cc2cc1Br`: the growth in assay [1] was 85%; in [2], 107%; in [3] it was 100%; in [4], 109%; in [5] it was 109%; in assay [6] it was 106%. The growth in assay [7] is 119%; in [8], 111%; in assay [9] it was 106%; in [10], 108%.

For `O=C(Cn1cc(CN2C(=O)c3ccccc3S2(=O)=O)nn1)Nc1nc2ccccc2s1`, the growth is 121% in [1]; 107% in [2]; 102% in assay [3]; 101% in assay [4]; 100% in assay [5]; 79% in assay [6]. The growth in assay [7] is 93.4%; in [8], 102%; in assay [9] it was 110%; in [10] it was 97.6%.

For the molecule `CC[C@]12C=CCN3CC[C@@]4(c5cc(NC(=O)CCC(=O)OCc6cn(Cc7ccc(F)cc7)nn6)c(OC)cc5N(C)[C@H]4[C@@](O)(C(=O)OC)[C@@H]1OC(C)=O)[C@@H]32`, the growth in assay [1] was 94.2%; in [2], 104%; in assay [3], 103%; in [4] it was 100%; in assay [5], 98.2%; in [6], 90.7%. The growth was 108% in assay [7], 104% in assay [8], 108% in assay [9] and 109% in assay [10].

In the case of `Cc1ccccc1Cn1cnc2ccc(-c3cc(NC(=O)c4ccc(NC5CCN(C)CC5)cc4)n[nH]3)cc21`, the growth in assay [1] was 52.9%; in assay [2], 77.1%; in assay [3], 104%; in assay [4] it was 69.9%; in assay [5], 62.5%; in assay [6], 75.7%. The growth is 26.5% in [7], 99.8% in [8], 2.06% (active) in assay [9] and 104% in assay [10].

Consider `Fc1ccc(Nc2nc3nonc3nc2Nc2ccc(I)cc2)cc1`, for which the growth was -4.09% (active) in assay [1]; -11.6% (active) in [2]; 4.01% (active) in assay [3]; 37.5% in assay [4]; 17.8% in [5]; -24.5% (active) in assay [6]. For the same molecule, the growth was 23.2% in [7], 9.78% (active) in assay [8], 8.99% (active) in assay [9] and 4.92% (active) in assay [10].

For the molecule `CCN(CC)CCOc1ccc(-c2c(-c3ccccc3)c(=O)oc3ccccc23)cc1`, the growth is 93.6% in assay [1]; 90.9% in [2]; 90.6% in assay [3]; 95.6% in assay [4]; 94.2% in assay [5]; 79.1% in assay [6]. Moreover, the growth was 95.5% in [7], 104% in assay [8], 71.2% in assay [9] and 84.8% in [10].
